Values joined by “and” are separate entries in the source; they are usually repeats but may differ in a detail not shown here. Equal entries are not always repeated. The whole screen tested about 5,500 compounds, of which about 2,000 (36%) were called active. Another 18% or so got no clear call; they are omitted. Rule as the data show it: active = normalized growth mostly below about 0.91 (no sharp cut-off); inconclusive = no clear call, values can overlap the other calls; inactive = mostly above about 0.92. The list shows a part of the results.
Experiment: chemical genetic growth profiling, strain panel (AID 1159580);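 also: tested at 20 µM; growth read once vehicle control cultures reached saturation at 30 °C; 1 = growth at the plate median or of vehicle wells; lower values mean less growth of the strain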
Details: growth OD

Measured: normalized growth

NNCc1cccc(O)c1
inactive: S. cerevisiae deletion strains, locus YAL013W, strain DEP1, hits give low values 0.994 | S. cerevisiae deletion strains, locus YAL040C, strain CLN3, hits give low values 1.08 | S. cerevisiae deletion strains, locus YBR021W, strain FUR4, hits give low values 1.07 | S. cerevisiae deletion strains, locus YBR229C, strain ROT2, hits give low values 1 | S. cerevisiae deletion strains, locus YCL029C, strain bik1, hits give low values 0.988 | S. cerevisiae deletion strains, locus YCL061C, strain MRC1 (second series), hits give low values 0.984 | S. cerevisiae deletion strains, locus YDL035C, strain GPR1, hits give low values 0.969 | S. cerevisiae deletion strains, locus YDL074C, strain BRE1, hits give low values 0.98 | S. cerevisiae deletion strains, locus YDL101C, strain DUN1, hits give low values 0.994 | S. cerevisiae deletion strains, locus YDL134C, strain PPH21, hits give low values 0.994 | S. cerevisiae deletion strains, locus YDL192W, strain arf1, hits give low values 1 | S. cerevisiae deletion strains, locus YDR101C, strain arx1, hits give low values 0.989 | S. cerevisiae deletion strains, locus YDR150W, strain NUM1, hits give low values 0.987 and 0.976 | S. cerevisiae deletion strains, locus YDR162C, strain NBP2, hits give low values 0.987 | S. cerevisiae deletion strains, locus YDR318W, strain mcm21, hits give low values 1 | S. cerevisiae deletion strains, locus YDR363W, strain ESC2, hits give low values 1.01 | S. cerevisiae deletion strains, locus YDR388W, hits give low values 1.01 | S. cerevisiae deletion strains, locus YDR502C, strain sam2, hits give low values 0.996 | S. cerevisiae deletion strains, locus YEL061C, strain CIN8, hits give low values 1 | S. cerevisiae deletion strains, locus YER002W, strain NOP16, hits give low values 0.995 | S. cerevisiae deletion strains, locus YER110C, hits give low values 0.968 | S. cerevisiae deletion strains, locus YER155C, strain BEM2, hits give low values 1 | S. cerevisiae deletion strains, locus YER167W, strain BCK2, hits give low values 0.99 | S. cerevisiae deletion strains, locus YGL078C, strain dbp3, hits give low values 0.99 | S. cerevisiae deletion strains, locus YGL086W, strain mad1, hits give low values 0.984 | S. cerevisiae deletion strains, locus YGL248W, strain PDE1, hits give low values 0.996 | S. cerevisiae deletion strains, locus YGR078C, strain PAC10, hits give low values 1 | S. cerevisiae deletion strains, locus YGR135W, strain pre9, hits give low values 1.02 | S. cerevisiae deletion strains, locus YGR229C, strain SMI1, hits give low values 1.01 | S. cerevisiae deletion strains, locus YGR252W, strain gcn5, hits give low values 0.992 | S. cerevisiae deletion strains, locus YHR030C, strain SLT2, hits give low values 0.994 | S. cerevisiae deletion strains, locus YHR079C, strain IRE1 (second series), hits give low values 0.987 | S. cerevisiae deletion strains, locus YHR094C, strain hxt1, hits give low values 0.99 | S. cerevisiae deletion strains, locus YHR129C, strain ARP1, hits give low values 0.993 | S. cerevisiae deletion strains, locus YHR200W, strain rpn10, hits give low values 0.986 | S. cerevisiae deletion strains, locus YIL066C, strain RNR3, hits give low values 0.99 | S. cerevisiae deletion strains, locus YIL073C, strain SPO22, hits give low values 0.92 | S. cerevisiae deletion strains, locus YIL125W, strain kgd1, hits give low values 0.971 | S. cerevisiae deletion strains, locus YIR030C, strain dcg1, hits give low values 0.989 | S. cerevisiae deletion strains, locus YJL095W, strain BCK1, hits give low values 1.01 | S. cerevisiae deletion strains, locus YJL134W, strain LCB3, hits give low values 0.987 | S. cerevisiae deletion strains, locus YJL168C, strain set2, hits give low values 0.981 | S. cerevisiae deletion strains, locus YJL187C, strain SWE1 (second series), hits give low values 0.991 | S. cerevisiae deletion strains, locus YJR043C, strain POL32, hits give low values 0.974 | S. cerevisiae deletion strains, locus YJR075W, strain HOC1, hits give low values 0.99 | S. cerevisiae deletion strains, locus YKL009W, strain mrt4, hits give low values 0.966 | S. cerevisiae deletion strains, locus YKL068W, hits give low values 0.98 | S. cerevisiae deletion strains, locus YKL085W, strain MDH1 (second series), hits give low values 0.991 | S. cerevisiae deletion strains, locus YKL085W, strain MDH1, hits give low values 0.991 | S. cerevisiae deletion strains, locus YKL190W, strain CNB1, hits give low values 1 | S. cerevisiae deletion strains, locus YKR001C, strain vps1, hits give low values 1 | S. cerevisiae deletion strains, locus YLR039C, strain RIC1, hits give low values 0.928 | S. cerevisiae deletion strains, locus YLR058C, strain SHM2, hits give low values 0.994 | S. cerevisiae deletion strains, locus YLR102C, strain apc9, hits give low values 0.982 | S. cerevisiae deletion strains, locus YLR262C, strain YPT6, hits give low values 0.892 | S. cerevisiae deletion strains, locus YLR268W, strain sec22, hits give low values 1.01 | S. cerevisiae deletion strains, locus YLR330W, strain CHS5, hits give low values 0.987 | S. cerevisiae deletion strains, locus YLR342W, strain FKS1 (second series), hits give low values 0.965 | S. cerevisiae deletion strains, locus YLR371W, strain rom2, hits give low values 0.967 | S. cerevisiae deletion strains, locus YLR418C, strain cdc73, hits give low values 1.03 | S. cerevisiae deletion strains, locus YML016C, strain PPZ1, hits give low values 0.993 | S. cerevisiae deletion strains, locus YML032C, strain rad52, hits give low values 0.974 | S. cerevisiae deletion strains, locus YML124C, strain tub3, hits give low values 0.999 | S. cerevisiae deletion strains, locus YMR078C, strain ctf18, hits give low values 1 | S. cerevisiae deletion strains, locus YMR223W, strain ubp8, hits give low values 0.988 | S. cerevisiae deletion strains, locus YMR263W, strain SAP30, hits give low values 1 | S. cerevisiae deletion strains, locus YMR307W, strain GAS1, hits give low values 1.01 | S. cerevisiae deletion strains, locus YNL067W, strain RPL9B, hits give low values 0.994 | S. cerevisiae deletion strains, locus YNL128W, strain TEP1, hits give low values 1.01 and 0.986 | S. cerevisiae deletion strains, locus YNL153C, strain GIM3, hits give low values 1.02 and 1.01 | S. cerevisiae deletion strains, locus YNL175C, strain NOP13, hits give low values 0.994 | S. cerevisiae deletion strains, locus YNL197C, strain WHI3, hits give low values 1.01 | S. cerevisiae deletion strains, locus YNL224C, strain SQS1, hits give low values 0.987 | S. cerevisiae deletion strains, locus YNL233W, strain BNI4, hits give low values 1.01 | S. cerevisiae deletion strains, locus YNL250W, strain rad50, hits give low values 0.969 | S. cerevisiae deletion strains, locus YNL271C, strain bni1, hits give low values 0.98 | S. cerevisiae deletion strains, locus YNL298W, strain CLA4, hits give low values 1 | S. cerevisiae deletion strains, locus YNL307C, strain MCK1, hits give low values 0.997 | S. cerevisiae deletion strains, locus YNL322C, strain KRE1, hits give low values 0.991 and 0.996 | S. cerevisiae deletion strains, locus YNR052C, strain pop2, hits give low values 0.981 | S. cerevisiae deletion strains, locus YOL006C, strain TOP1, hits give low values 0.996 | S. cerevisiae deletion strains, locus YOL012C, strain htz1 0.847 | S. cerevisiae deletion strains, locus YOL147C, strain pex11, hits give low values 1 | S. cerevisiae deletion strains, locus YOR061W, strain CKA2, hits give low values 0.993 | S. cerevisiae deletion strains, locus YOR069W, strain VPS5, hits give low values 1 | S. cerevisiae deletion strains, locus YOR083W, strain WHI5 (second series), hits give low values 0.953 | S. cerevisiae deletion strains, locus YOR136W, strain idh2, hits give low values 0.994 | S. cerevisiae deletion strains, locus YOR144C, strain elg1, hits give low values 0.994 | S. cerevisiae deletion strains, locus YOR184W, strain ser1, hits give low values 0.974 | S. cerevisiae deletion strains, locus YOR316C, strain cot1, hits give low values 0.994 | S. cerevisiae deletion strains, locus YPL055C, strain LGE1, hits give low values 1 | S. cerevisiae deletion strains, locus YPL241C, strain CIN2, hits give low values 0.967 | S. cerevisiae deletion strains, locus YPR119W, strain clb2, hits give low values 0.998 | S. cerevisiae deletion strains, locus YPR141C, strain kar3, hits give low values 0.998 | S. cerevisiae deletion strains, locus YPR163C, strain tif3, hits give low values 1 | S. cerevisiae deletion strains, locus YPR167C, strain met16, hits give low values 0.999 | S. cerevisiae deletion strains, strain wtn01, hits give low values 0.994 | S. cerevisiae strains, strain wild type, hits give low values 0.994
